# From PubChem BioAssay AID881 (National Center for Advancing Translational Sciences (NCATS), 2007)
# Among all 110,000 compounds or so, about 610 (0.55%) were called active. Entries that show only a call come without a potency. Inconclusive results (about 3%) are left out. This is one part of a sample in which actives are shown more often than they occur. Values without a mark were called inactive. Calls follow the shape of the dose curve; as a rule, active = well fitted inhibition curve with a large enough effect; inconclusive = small, poorly fitted or top-dose-only effect; inactive = no such curve, though single readings can be large or run the other way.
# Target: Polyunsaturated fatty acid lipoxygenase ALOX15B (Homo sapiens) (UniProt O15296)
# Sequence (O15296 whole entry, looked up): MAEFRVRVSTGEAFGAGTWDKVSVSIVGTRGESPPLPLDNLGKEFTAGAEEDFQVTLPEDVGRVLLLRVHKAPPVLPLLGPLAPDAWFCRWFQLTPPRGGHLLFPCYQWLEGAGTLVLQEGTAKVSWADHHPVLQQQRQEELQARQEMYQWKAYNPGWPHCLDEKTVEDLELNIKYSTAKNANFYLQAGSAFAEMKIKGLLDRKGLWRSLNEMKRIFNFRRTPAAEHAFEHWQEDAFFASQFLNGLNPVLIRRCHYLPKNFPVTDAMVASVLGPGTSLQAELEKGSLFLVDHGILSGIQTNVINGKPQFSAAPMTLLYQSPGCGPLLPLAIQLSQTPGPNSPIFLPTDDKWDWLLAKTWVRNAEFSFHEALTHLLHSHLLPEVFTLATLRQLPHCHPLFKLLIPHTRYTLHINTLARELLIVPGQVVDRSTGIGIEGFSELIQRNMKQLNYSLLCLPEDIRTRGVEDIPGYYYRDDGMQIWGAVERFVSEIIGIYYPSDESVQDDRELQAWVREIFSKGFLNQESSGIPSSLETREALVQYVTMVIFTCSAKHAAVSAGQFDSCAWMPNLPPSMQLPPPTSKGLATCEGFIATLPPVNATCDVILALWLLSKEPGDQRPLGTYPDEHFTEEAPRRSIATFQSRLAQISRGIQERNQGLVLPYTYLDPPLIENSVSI
# Assay: qHTS Assay for Inhibitors of 15-hLO-2 (15-human lipoxygenase 2); also: nearly all actives have a fitted effect of over 60% in size
# Conditions: purified 15hLO-2, xylenol orange hydroperoxide absorbance; series mostly up to 57.1 µM
# Method in brief: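 Enzyme 50 nM, AA 45 uM, 25 mM Hepes pH 7.5 + 0.01% Triton X-100; cpd preinc 15 min RT, rxn 90 min RT; stop/detect with 200 uM XO + 300 uM Fe(II) in 50 mM H2SO4, 30 min; A573/A405.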
# Potency is read from the fitted curve at half-maximal effect.
Structure (SMILES),"activity change, negative = inhibition",Potency
O=C(Oc1ccccc1)Oc1ccc2c(c1)oc(=O)c1ccccc12,inactive,–
CC1=C(C/C=C(\C)CCCC(C)CCCC(C)CCCC(C)C)C(=O)c2ccccc2C1=O (stereo not given),-19.6% [at 0.0915 µM],–
Oc1ccc(O)c2c(O)cccc12,–,12.6 µM (active)
COCc1cc(C(C)=O)ccc1OC,inactive,–
C[C@@H]1C(c2ccc(F)cc2)=NN(c2ccc(Br)cc2)[C@H]1C(=O)N1CCOC1=O,-11.1% [at 0.0915 µM],–
CN=C1SC(CC(=O)Nc2ccc(C(=O)O)cc2)C(=O)N1C (stereo not given),inactive,–
FC(F)(F)c1cnc(Oc2ccccc2-c2nnc(-c3ccc(Cl)cc3)o2)c(Cl)c1,inactive,–
COc1cc(/C=N/O)cc(Br)c1OCc1cccc(Cl)c1,inactive,–
O=C1OCCN1C(=O)[C@H]1[C@H](c2ccc(Cl)cc2)C(c2cccc(Cl)c2)=NN1c1ccc(Br)cc1,4.34% [at 0.0915 µM],–
CCOc1ccc(N=Cc2c(O)n(-c3cccc(C)n3)c(=O)c3ccccc23)cc1,inactive,–
CCOC(=O)C1=C(C(=O)OCC)C(C(=O)OCC)N(S(=O)(=O)C(F)(F)F)c2ccccc21 (stereo not given),7.83% [at 0.0915 µM],–
COc1cccc(N=c2oc3c(C)ncc(CO)c3cc2C(N)=O)c1,inactive,–
OCCN(Cc1ccccc1)Cc1ccc(Cl)cc1,inactive,–
CC(C)CCNC(=O)CC1C(=O)N(Cc2ccccc2)C(C)c2nc3ccccc3n21 (stereo not given),inactive,–
Cc1ccnc(-n2sc3ccccc3c2=O)n1,–,7.94 µM (active)
COc1ccc(OC(C)C(=O)Nc2cccnc2)cc1 (stereo not given),inactive,–
Cc1cccc(N2C(=O)c3cccnc3C2=O)c1,inactive,–
Cc1ccc(/C=N/NC(=O)c2sccc2OCc2ccc(F)cc2)cc1,inactive,–
CCCc1cc(=O)[nH]c(SCC(=O)c2cc(C)n(CCC)c2C)n1,inactive,–
Cc1cc(N/C=C\C(=O)c2ccc(Cl)c(Cl)c2)no1,inactive,–
COc1cccc(OC)c1C(=O)Nc1ccc(N2CCCCC2)cc1,inactive,–
COc1ccc([N+](=O)[O-])cc1N(CC(O)Cn1nnc2ccccc21)S(=O)(=O)c1ccc(C)cc1 (stereo not given),inactive,–
CC(=O)N1C(=O)C2(Nc3ccccc3N2)c2ccccc21,inactive,–
Cc1ccc(F)c(NC(=O)CCc2ccccc2)c1,inactive,–
CCOn1c(SC(C)C)nc2ccccc2c1=O,inactive,–
O=C(c1cccc(F)c1)N1CCN(c2ccc([N+](=O)[O-])c(N3CCCCC3)c2)CC1,inactive,–
N#CC1=C(SCc2ccc(C#N)cc2)N=C(N)C(c2nc(-c3ccccc3)cs2)C12CCCCC2 (stereo not given),inactive,–
CN(C(=O)CSc1nc(C2CC2)nc2ccccc12)c1nc(-c2ccccc2)cs1,inactive,–
CN(C)c1ccc(CNC2C3CC4CC(C3)CC2C4)cc1 (stereo not given),inactive,–
Cc1ccc(NC(=O)Cn2nc(C)c3ccccc3c2=O)c(C)c1,inactive,–
